# About 79,000 compounds went through this panel and 15% of them were active in at least one assay; those are over-represented in the sample as a whole. Unmarked numbers belong to inactive results. Activity calls are given as the source filed them. Rule as the data show it: active = growth inhibition above about 70%; inactive = the rest.
# Assay: NCI Yeast Anticancer Drug Screen. Data for the mlh1 strain (AID 171);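 also: 0% = growth of vehicle-treated control cultures of the same strain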
# Conditions: S. cerevisiae mlh1 strain growth inhibition, stronger effect = higher value
# Description: Growth inhibition of yeast strains with defined genetic alterations is measured as a screen for potential anti-cancer activity. Selected strains with alterations in DNA damage repair or cell cycle control were exposed to compounds and growth inhibition was measured relative to vehicle treated controls. The strain used in this assay is mlh1
SMILES,growth inhibition (at 1.2 µM) [%],growth inhibition (at 3.7 µM) [%],growth inhibition (at 11.0 µM),growth inhibition (at 33.0 µM),growth inhibition (at 100.0 µM)
C(=Nc1ccc(-c2cc(-c3ccccc3)nc3ccc4ccccc4c23)cc1)c1ccccc1,8,17,9%,-8%,9%
C=C1CC(CCCl)(c2ccccc2)OC1=O (stereo not given),21,35,82% (active),97% (active),99% (active)
Cc1c(C)c(C)c(CSC(=N)N)c(C)c1C,-35,-43,-17%,77% (active),98% (active)
O=C1C=C(Cl)C(=O)C(c2ccc(Cl)cc2)=C1,34,61,84% (active),97% (active),96% (active)
CCOC(=O)[C@H]1Nc2ccc(OC)cc2C2c3ccccc3CC21 (stereo not given in full),-29,-21,-38%,46%,86% (active)
COC(=O)Oc1cc(Cl)c(Cl)cc1Cl,1,-2,-7%,3%,13%
CCCCCCC(O)CNCc1ccnc2ccc(OC)cc12 (stereo not given),5,9,15%,18%,35%
CN(C)c1ccc(N=Nc2ccncc2)cc1,7,11,29%,42%,47%
